# Assay results: PMC7862700, “An all-to-all approach to the identification of sequence-specific readers for epigenetic DNA modifications on cytosine”
# Experiments:
# Assay in all cases: DAPPL (digital affinity profiling via proximity ligation, sequencing); 10 mM Tris-HCl pH 7.5, 50 mM NaCl, 1 mM DTT, 4% glycerol, room temperature, 30 min; GST-TFs on glutathione beads, 16-mer random dsDNA library, 0.1% formaldehyde crosslink after washing; high values mean tight binding
# [1] = target: T1, FLI1 (Homo sapiens, UniProt Q01543 1-452); conditions: protein: recombinant; tags: N-terminal GST; dsDNA, one strand shown
# T1 sequence: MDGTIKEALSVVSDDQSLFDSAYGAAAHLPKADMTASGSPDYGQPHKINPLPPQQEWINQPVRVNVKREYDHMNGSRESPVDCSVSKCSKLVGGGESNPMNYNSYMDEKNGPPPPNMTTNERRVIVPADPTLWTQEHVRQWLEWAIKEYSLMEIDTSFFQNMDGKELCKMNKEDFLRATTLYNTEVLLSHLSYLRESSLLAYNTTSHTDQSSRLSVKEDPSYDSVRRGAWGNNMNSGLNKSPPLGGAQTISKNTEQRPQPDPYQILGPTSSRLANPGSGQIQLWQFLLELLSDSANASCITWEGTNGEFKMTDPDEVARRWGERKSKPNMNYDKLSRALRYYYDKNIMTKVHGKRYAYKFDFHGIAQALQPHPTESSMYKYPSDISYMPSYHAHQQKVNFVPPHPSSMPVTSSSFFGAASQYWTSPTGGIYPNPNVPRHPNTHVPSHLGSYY
# Outline: (§1)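 Sequencing on an Illumina NextSeq500 followed washing, crosslinking with 0.1% formaldehyde, proximity ligation (BsaI/T4 ligase, 1 h, 37 °C) and PCR amplification of pools that had been incubated for 30 min at room temperature with 200 nmole of a random double-stranded 16-mer DNA library in Tris/NaCl/DTT/glycerol buffer. Each pool held DNA-barcoded human transcription factors, expressed in yeast as GST fusions and captured on glutathione beads, plus a tag-only sample. Binding signal is a hexamer's read frequency for a factor divided by its frequency in the tag-only sample.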
# [2] = target: T2, ELK1 (Homo sapiens, UniProt P19419 1-428); conditions: protein: recombinant; tags: N-terminal GST; dsDNA, one strand shown
# T2 sequence: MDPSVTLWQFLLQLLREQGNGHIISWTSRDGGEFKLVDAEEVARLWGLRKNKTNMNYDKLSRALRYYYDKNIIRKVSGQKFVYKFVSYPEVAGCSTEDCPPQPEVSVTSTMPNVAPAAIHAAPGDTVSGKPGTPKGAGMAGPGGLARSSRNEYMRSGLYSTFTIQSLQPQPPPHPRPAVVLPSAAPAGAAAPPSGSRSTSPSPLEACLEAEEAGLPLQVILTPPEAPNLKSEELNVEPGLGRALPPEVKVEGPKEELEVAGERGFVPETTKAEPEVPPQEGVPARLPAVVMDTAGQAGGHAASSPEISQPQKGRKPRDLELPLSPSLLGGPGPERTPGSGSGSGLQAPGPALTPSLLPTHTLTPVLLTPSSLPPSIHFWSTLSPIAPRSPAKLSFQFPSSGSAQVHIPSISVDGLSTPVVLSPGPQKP
# Outline: as §1
# [3] = target: T3, GABPA (Homo sapiens, UniProt Q06546 1-454); conditions: protein: recombinant; tags: N-terminal GST; dsDNA, one strand shown
# T3 sequence: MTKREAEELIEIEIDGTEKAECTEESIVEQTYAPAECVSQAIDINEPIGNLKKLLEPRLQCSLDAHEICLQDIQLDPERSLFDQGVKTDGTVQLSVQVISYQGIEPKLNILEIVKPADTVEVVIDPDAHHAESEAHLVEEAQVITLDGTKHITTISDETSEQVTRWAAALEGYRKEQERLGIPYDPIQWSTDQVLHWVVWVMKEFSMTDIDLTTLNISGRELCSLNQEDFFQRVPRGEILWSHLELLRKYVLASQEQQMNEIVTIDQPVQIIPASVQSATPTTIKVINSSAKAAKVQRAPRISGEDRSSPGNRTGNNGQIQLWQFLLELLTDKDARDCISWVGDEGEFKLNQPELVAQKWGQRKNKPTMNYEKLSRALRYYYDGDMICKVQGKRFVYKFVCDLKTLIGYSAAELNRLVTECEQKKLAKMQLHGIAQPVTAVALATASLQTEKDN
# Outline: as §1
# [4] = target: T4, ERG (Homo sapiens, UniProt P11308 1-479); conditions: protein: recombinant; tags: N-terminal GST; dsDNA, one strand shown
# T4 sequence: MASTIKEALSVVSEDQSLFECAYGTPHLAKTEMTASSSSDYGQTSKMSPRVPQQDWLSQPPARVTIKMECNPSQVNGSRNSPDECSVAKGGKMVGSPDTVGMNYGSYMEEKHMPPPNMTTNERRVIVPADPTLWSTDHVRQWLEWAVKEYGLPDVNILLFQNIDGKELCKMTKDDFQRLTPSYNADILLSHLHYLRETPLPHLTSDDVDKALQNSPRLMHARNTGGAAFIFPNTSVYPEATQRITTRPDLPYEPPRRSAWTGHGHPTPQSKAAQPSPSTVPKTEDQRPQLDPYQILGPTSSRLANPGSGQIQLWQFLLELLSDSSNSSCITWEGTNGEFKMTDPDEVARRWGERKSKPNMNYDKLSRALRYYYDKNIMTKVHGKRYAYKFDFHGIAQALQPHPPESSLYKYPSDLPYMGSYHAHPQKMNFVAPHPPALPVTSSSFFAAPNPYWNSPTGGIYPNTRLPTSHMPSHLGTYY
# Outline: as §1
# [5] = target: ELF1 (Homo sapiens, UniProt P32519 1-619); conditions: protein: recombinant; tags: N-terminal GST; dsDNA, one strand shown
# Sequence of ELF1 (P32519 whole entry): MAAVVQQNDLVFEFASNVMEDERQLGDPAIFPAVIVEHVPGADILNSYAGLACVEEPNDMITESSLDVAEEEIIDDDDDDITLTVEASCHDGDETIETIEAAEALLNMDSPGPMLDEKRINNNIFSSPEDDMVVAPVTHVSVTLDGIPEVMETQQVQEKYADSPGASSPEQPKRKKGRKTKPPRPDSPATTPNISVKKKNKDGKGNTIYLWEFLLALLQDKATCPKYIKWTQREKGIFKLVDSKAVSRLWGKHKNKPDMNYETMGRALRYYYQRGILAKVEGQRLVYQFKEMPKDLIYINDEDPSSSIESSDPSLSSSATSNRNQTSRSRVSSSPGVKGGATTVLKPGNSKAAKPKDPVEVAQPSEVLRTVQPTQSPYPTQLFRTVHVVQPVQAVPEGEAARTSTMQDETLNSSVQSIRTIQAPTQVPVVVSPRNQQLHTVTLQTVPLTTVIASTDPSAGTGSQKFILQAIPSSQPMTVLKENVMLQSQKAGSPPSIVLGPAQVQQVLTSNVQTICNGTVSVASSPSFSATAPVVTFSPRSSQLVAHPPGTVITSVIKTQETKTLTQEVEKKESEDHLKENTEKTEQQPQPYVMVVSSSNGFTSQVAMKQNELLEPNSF
# Outline: as §1
# [6] = target: T5, EHF (Homo sapiens, UniProt Q9NZC4 1-300); conditions: protein: recombinant; tags: N-terminal GST; dsDNA, one strand shown
# T5 sequence: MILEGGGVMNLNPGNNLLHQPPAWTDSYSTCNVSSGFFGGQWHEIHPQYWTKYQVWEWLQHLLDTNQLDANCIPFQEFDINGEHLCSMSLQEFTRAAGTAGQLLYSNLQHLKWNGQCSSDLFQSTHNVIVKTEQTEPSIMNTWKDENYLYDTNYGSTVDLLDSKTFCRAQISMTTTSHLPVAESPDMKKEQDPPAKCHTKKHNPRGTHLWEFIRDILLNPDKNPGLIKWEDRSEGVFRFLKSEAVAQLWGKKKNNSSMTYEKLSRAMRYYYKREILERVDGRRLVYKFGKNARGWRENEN
# Outline: as §1
# [7] = target: SPI1 (Homo sapiens, UniProt P17947 1-270); conditions: protein: recombinant; tags: N-terminal GST; dsDNA, one strand shown
# Outline: as §1
# [8] = target: SPIB (Homo sapiens, UniProt Q01892 1-262); conditions: protein: recombinant; tags: N-terminal GST; dsDNA, one strand shown
# Sequence of SPIB (Q01892 whole entry): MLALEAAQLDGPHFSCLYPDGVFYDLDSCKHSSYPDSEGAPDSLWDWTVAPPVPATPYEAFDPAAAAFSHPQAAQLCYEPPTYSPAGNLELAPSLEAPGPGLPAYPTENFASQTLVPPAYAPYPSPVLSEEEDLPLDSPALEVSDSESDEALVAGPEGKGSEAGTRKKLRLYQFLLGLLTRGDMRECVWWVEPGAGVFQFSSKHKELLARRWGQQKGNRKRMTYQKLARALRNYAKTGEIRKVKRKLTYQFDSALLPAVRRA
# Outline: as §1
# [9] = target: T6, ELK3 (Homo sapiens, UniProt P41970 1-407); conditions: protein: recombinant; tags: N-terminal GST; dsDNA, one strand shown
# T6 sequence: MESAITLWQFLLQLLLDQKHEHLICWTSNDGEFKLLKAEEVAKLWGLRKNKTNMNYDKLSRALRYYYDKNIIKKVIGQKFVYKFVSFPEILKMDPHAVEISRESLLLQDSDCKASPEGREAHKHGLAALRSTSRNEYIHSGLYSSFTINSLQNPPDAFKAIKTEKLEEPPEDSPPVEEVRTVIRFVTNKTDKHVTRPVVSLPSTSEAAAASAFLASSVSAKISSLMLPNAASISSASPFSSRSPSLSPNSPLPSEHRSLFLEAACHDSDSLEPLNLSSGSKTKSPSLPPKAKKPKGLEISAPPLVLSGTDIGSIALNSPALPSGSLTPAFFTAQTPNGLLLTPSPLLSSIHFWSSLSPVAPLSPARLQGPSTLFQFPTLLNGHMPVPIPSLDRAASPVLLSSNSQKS
# Outline: as §1
# [10] = target: T7, FEV (Homo sapiens, UniProt Q99581 1-238); conditions: protein: recombinant; tags: N-terminal GST; dsDNA, one strand shown
# T7 sequence: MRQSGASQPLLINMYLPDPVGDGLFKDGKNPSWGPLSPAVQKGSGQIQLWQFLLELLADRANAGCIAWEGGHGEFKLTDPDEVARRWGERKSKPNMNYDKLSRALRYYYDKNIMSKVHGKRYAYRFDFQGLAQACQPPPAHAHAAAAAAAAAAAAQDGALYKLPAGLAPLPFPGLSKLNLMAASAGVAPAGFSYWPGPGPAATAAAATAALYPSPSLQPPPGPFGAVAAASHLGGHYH
# Outline: as §1
# [11] = target: ETV5 (Homo sapiens, UniProt P41161 1-510); conditions: protein: recombinant; tags: N-terminal GST; dsDNA, one strand shown
# Sequence of ETV5 (P41161 whole entry): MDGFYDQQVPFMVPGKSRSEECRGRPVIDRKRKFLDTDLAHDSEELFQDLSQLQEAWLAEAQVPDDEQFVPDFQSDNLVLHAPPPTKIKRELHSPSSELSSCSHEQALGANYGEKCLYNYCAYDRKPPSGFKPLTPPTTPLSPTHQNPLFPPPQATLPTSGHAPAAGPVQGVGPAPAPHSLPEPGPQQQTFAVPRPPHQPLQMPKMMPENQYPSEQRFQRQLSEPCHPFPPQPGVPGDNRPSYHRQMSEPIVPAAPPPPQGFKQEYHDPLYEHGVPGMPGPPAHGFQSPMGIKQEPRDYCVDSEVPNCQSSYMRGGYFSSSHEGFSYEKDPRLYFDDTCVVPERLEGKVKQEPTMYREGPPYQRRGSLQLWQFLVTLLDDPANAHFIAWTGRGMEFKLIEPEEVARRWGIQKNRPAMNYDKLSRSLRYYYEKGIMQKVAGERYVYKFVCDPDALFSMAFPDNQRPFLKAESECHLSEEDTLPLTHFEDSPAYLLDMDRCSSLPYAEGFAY
# Outline: as §1
# [12] = target: HSF1 (Homo sapiens, UniProt Q00613 1-529); conditions: protein: recombinant; tags: N-terminal GST; chain copies: 3; dsDNA, one strand shown
# Sequence of HSF1 (Q00613 whole entry): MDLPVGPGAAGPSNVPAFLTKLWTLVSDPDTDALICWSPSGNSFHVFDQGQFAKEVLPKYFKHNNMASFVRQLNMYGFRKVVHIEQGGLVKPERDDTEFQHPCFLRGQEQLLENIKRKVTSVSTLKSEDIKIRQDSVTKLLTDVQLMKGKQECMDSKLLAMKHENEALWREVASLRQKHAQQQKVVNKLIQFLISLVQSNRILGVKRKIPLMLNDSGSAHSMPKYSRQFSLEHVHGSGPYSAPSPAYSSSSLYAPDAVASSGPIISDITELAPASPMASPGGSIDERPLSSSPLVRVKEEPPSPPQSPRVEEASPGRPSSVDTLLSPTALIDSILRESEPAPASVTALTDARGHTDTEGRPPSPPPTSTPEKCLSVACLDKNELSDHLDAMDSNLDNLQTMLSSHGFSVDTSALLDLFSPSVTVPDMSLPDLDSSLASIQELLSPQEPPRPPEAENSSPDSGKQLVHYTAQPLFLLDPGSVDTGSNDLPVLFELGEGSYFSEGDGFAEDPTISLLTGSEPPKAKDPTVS
# Outline: as §1
# [13] = target: T8, SPIC (Homo sapiens, UniProt Q8N5J4 1-248); conditions: protein: recombinant; tags: N-terminal GST; dsDNA, one strand shown
# T8 sequence: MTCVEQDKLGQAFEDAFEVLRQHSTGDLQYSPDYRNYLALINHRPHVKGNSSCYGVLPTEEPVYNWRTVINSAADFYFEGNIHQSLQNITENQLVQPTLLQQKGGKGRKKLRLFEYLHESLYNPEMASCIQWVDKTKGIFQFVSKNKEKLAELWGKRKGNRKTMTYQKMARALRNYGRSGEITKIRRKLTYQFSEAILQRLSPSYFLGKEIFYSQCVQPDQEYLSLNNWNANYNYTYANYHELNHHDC
# Outline: as §1
# [14] = target: ELF4 (Homo sapiens, UniProt Q99607 1-663); conditions: protein: recombinant; tags: N-terminal GST; dsDNA, one strand shown
# Sequence of ELF4 (Q99607 whole entry): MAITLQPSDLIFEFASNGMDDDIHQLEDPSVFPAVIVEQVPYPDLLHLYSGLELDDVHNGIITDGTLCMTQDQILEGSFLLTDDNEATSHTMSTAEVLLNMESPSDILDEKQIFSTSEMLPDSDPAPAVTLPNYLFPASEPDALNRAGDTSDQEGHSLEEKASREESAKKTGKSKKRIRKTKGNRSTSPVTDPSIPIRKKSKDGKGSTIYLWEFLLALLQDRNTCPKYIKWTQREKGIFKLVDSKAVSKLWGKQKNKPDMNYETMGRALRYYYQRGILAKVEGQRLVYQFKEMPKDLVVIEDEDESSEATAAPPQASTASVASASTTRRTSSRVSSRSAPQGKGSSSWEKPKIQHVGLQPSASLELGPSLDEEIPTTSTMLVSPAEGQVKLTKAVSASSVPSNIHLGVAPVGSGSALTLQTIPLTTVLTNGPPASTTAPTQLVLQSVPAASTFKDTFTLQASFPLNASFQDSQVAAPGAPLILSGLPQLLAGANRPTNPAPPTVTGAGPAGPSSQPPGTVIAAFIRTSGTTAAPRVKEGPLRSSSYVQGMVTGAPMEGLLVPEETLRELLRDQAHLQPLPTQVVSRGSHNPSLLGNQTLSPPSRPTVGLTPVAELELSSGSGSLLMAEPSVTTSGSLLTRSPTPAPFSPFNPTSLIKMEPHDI
# Outline: as §1
# [15] = target: T9, ELK4 (Homo sapiens, UniProt P28324-2 1-405); conditions: protein: recombinant; tags: N-terminal GST; dsDNA, one strand shown
# T9 sequence: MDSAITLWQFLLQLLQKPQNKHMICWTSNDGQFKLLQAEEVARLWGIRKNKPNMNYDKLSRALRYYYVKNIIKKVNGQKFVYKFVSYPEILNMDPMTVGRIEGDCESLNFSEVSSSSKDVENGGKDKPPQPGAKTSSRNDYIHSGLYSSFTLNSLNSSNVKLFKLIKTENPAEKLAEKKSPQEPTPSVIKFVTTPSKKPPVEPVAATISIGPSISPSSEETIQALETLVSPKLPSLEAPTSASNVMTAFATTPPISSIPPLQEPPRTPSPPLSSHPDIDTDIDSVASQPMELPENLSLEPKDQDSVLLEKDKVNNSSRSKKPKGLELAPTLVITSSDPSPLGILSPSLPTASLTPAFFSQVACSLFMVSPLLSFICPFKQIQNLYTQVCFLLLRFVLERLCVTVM
# Outline: as §1
# [16] = target: T10, ETV2 (Homo sapiens, UniProt O00321 1-342); conditions: protein: recombinant; tags: N-terminal GST; dsDNA, one strand shown
# T10 sequence: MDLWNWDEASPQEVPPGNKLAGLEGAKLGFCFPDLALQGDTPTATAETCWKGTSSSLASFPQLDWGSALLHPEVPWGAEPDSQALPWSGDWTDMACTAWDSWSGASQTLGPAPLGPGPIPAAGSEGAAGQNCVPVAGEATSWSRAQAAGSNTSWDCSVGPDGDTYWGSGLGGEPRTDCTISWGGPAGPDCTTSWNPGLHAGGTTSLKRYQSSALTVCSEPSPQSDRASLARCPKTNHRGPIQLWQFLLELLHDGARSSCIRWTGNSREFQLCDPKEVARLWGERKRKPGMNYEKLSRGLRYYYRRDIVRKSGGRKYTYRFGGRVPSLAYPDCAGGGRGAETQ
# Outline: as §1
# [17] = target: T11, ELF3 (Homo sapiens, UniProt P78545 1-371); conditions: protein: recombinant; tags: N-terminal GST; dsDNA, one strand shown
# T11 sequence: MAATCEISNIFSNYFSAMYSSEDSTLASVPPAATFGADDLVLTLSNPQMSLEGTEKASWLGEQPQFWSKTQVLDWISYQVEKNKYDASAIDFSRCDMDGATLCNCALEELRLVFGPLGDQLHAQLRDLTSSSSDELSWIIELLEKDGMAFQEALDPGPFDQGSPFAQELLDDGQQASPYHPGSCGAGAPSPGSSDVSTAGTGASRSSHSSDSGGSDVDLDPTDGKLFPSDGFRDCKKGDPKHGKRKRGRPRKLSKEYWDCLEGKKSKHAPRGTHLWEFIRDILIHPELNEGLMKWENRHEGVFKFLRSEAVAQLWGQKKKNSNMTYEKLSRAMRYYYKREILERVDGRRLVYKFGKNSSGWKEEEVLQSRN
# Outline: as §1
# [18] = target: CRX (Homo sapiens, UniProt O43186 1-299); conditions: protein: recombinant; tags: N-terminal GST; dsDNA, one strand shown
# Sequence of CRX (O43186 whole entry): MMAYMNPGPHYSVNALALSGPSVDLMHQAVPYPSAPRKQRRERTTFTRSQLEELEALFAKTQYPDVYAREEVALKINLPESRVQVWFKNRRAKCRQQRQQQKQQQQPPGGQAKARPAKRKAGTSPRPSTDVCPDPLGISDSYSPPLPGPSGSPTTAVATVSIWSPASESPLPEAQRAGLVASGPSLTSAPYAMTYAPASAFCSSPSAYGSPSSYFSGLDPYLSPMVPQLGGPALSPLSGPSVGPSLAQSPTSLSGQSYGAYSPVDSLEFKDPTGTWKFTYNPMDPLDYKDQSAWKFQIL
# Outline: as §1
# [19] = target: ETV1 (Homo sapiens, UniProt P50549 1-477); conditions: protein: recombinant; tags: N-terminal GST; dsDNA, one strand shown
# Sequence of ETV1 (P50549 whole entry): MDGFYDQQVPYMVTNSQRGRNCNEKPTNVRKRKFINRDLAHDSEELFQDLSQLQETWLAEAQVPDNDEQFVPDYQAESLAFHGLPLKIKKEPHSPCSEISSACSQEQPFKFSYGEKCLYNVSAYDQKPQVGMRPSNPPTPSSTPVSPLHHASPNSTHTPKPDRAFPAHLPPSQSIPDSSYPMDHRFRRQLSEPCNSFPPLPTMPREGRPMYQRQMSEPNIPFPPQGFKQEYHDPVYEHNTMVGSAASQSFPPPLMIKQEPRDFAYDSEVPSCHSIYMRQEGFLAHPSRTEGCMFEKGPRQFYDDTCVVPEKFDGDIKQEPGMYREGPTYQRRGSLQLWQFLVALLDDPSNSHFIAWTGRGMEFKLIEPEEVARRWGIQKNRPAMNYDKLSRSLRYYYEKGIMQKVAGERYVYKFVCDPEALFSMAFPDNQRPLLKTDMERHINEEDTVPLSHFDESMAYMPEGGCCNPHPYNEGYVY
# Outline: as §1
sequence,measurement,setting,value
CATTCT,binding signal,[1],"1.37 fold enrichment (6-mer frequency, TF over GST control)"
same,binding signal,[2],"1.33 fold enrichment (6-mer frequency, TF over GST control)"
same,binding signal,[3],"1.25 fold enrichment (6-mer frequency, TF over GST control)"
same,binding signal,[4],"1.27 fold enrichment (6-mer frequency, TF over GST control)"
same,binding signal,[5],"1.4 fold enrichment (6-mer frequency, TF over GST control)"
same,binding signal,[6],"1.35 fold enrichment (6-mer frequency, TF over GST control)"
same,binding signal,[7],"1.26 fold enrichment (6-mer frequency, TF over GST control)"
same,binding signal,[8],"1.22 fold enrichment (6-mer frequency, TF over GST control)"
same,binding signal,[9],"1.28 fold enrichment (6-mer frequency, TF over GST control)"
same,binding signal,[10],"1.29 fold enrichment (6-mer frequency, TF over GST control)"
same,binding signal,[11],"1.28 fold enrichment (6-mer frequency, TF over GST control)"
same,binding signal,[12],"2.56 fold enrichment (6-mer frequency, TF over GST control)"
same,binding signal,[13],"1.31 fold enrichment (6-mer frequency, TF over GST control)"
same,binding signal,[14],"1.37 fold enrichment (6-mer frequency, TF over GST control)"
same,binding signal,[15],"1.36 fold enrichment (6-mer frequency, TF over GST control)"
same,binding signal,[16],"1.36 fold enrichment (6-mer frequency, TF over GST control)"
same,binding signal,[17],"1.22 fold enrichment (6-mer frequency, TF over GST control)"
same,binding signal,[18],"1.63 fold enrichment (6-mer frequency, TF over GST control)"
same,binding signal,[19],"1.31 fold enrichment (6-mer frequency, TF over GST control)"
